About 83,000 compounds went through this panel and 20% of them were active in at least one assay; those are over-represented in the sample as a whole.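 Single-concentration screen, 48 h exposure, 96-well plates. Endpoint: percent growth. Below 10 = active.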 Active and inactive are the calls of the source.
Key:
Assay in all cases: NCI-60 one-dose screen, 48 h (100 = growth as untreated, 0 = no growth, -100 = all killed)
Conditions in all cases: 10 µM unless noted
NCI-H23 lung = test system: NCI-H23 lung
NCI-H226 lung = test system: NCI-H226 lung
NCI-H322M lung = test system: NCI-H322M lung
HOP-62 NSCLC = test system: HOP-62 NSCLC
NCI-H460 lung = test system: NCI-H460 lung
HOP-92 NSCLC = test system: HOP-92 NSCLC
NCI-H522 lung = test system: NCI-H522 lung
A549/ATCC NSCLC = test system: A549/ATCC NSCLC
786-0 renal = test system: 786-0 renal
COLO 205 colon = test system: COLO 205 colon
DU-145 prostate = test system: DU-145 prostate
K-562 leukemia = test system: K-562 leukemia
MALME-3M melanoma = test system: MALME-3M melanoma
MDA-MB-231 breast = test system: MDA-MB-231 breast
RXF 393 renal = test system: RXF 393 renal
SF-268 CNS = test system: SF-268 CNS
SF-295 CNS = test system: SF-295 CNS
SF-539 CNS = test system: SF-539 CNS
UACC-257 melanoma = test system: UACC-257 melanoma
M14 melanoma = test system: M14 melanoma

Measured: growth

O=C(CCN1CCCCC1)c1ccc(Cl)cc1
inactive: NCI-H23 lung 110% | NCI-H226 lung 94.6% | NCI-H322M lung 99.9% | HOP-62 NSCLC 100% | NCI-H460 lung 97.8% | HOP-92 NSCLC 83.1% | NCI-H522 lung 95.8% | A549/ATCC NSCLC 109% | 786-0 renal 103% | COLO 205 colon 107% | DU-145 prostate 106% | K-562 leukemia 118% | MALME-3M melanoma 105% | MDA-MB-231 breast 104% | RXF 393 renal 113% | SF-268 CNS 104% | SF-295 CNS 94.2% | SF-539 CNS 99.9% | UACC-257 melanoma 108% | M14 melanoma 107%

O=C1Nc2ccccc2/C1=C/C(=O)c1ccc(N2CCOCC2)cc1
inactive: NCI-H23 lung 87.4% | NCI-H226 lung 100% | NCI-H322M lung 104% | HOP-62 NSCLC 100% | NCI-H460 lung 101% | HOP-92 NSCLC 71.9% | NCI-H522 lung 35.7% | A549/ATCC NSCLC 96% | 786-0 renal 94.1% | COLO 205 colon 101% | DU-145 prostate 74% | K-562 leukemia 75% | MALME-3M melanoma 75.9% | MDA-MB-231 breast 88.4% | RXF 393 renal 92.2% | SF-268 CNS 86.5% | SF-295 CNS 99.1% | SF-539 CNS 90.8% | UACC-257 melanoma 95.7% | M14 melanoma 99.7%

CCCCCC1CCCCN1C(=O)OCCCC (stereo not given)
inactive: NCI-H23 lung 62% | NCI-H226 lung 87.5% | NCI-H322M lung 103% | HOP-62 NSCLC 122% | NCI-H460 lung 99.9% | HOP-92 NSCLC 113% | NCI-H522 lung 32% | A549/ATCC NSCLC 114% | 786-0 renal 104% | COLO 205 colon 111% | DU-145 prostate 118% | K-562 leukemia 109% | MALME-3M melanoma 88.9% | MDA-MB-231 breast 77.5% | RXF 393 renal 96.9% | SF-268 CNS 99.1% | SF-295 CNS 89.3% | SF-539 CNS 92% | M14 melanoma 105%
active: UACC-257 melanoma -7.74%

O=C(Nc1ccc(Cl)c(C(F)(F)F)c1)Nc1ccc(-c2cccnc2)cc1N1CCC(CO)CC1
active: COLO 205 colon -26.6% | MDA-MB-231 breast -17.5%
inactive: NCI-H23 lung 38.4% | NCI-H226 lung 53.4% | NCI-H322M lung 54.8% | HOP-62 NSCLC 47.5% | NCI-H460 lung 18.5% | HOP-92 NSCLC 34.5% | NCI-H522 lung 20.2% | A549/ATCC NSCLC 22.2% | 786-0 renal 15.6% | DU-145 prostate 53.2% | K-562 leukemia 15.1% | MALME-3M melanoma 43.1% | RXF 393 renal 26.2% | SF-268 CNS 47.6% | SF-295 CNS 17.8% | SF-539 CNS 18.9% | UACC-257 melanoma 40.2% | M14 melanoma 24.1%

COc1ccc(-c2c(C)nn3c(NCCN4CCOCC4)cc(C)nc23)cc1OC
inactive: NCI-H23 lung 102% | NCI-H226 lung 94.2% | NCI-H322M lung 102% | HOP-62 NSCLC 95% | NCI-H460 lung 103% | HOP-92 NSCLC 108% | NCI-H522 lung 106% | A549/ATCC NSCLC 96.6% | 786-0 renal 94.7% | COLO 205 colon 111% | DU-145 prostate 106% | K-562 leukemia 97.8% | MALME-3M melanoma 96.8% | MDA-MB-231 breast 86% | RXF 393 renal 83.6% | SF-268 CNS 101% | SF-295 CNS 82% | SF-539 CNS 81.9% | UACC-257 melanoma 99.9% | M14 melanoma 96.3%

Cc1ccc(NCCN2CCCCC2)c2c(=O)c3ccccc3sc12
active: NCI-H460 lung 2.26% | NCI-H522 lung 2.96% | COLO 205 colon -41.8% | RXF 393 renal -29.5% | UACC-257 melanoma -43% | M14 melanoma -30%
inactive: NCI-H23 lung 43.1% | NCI-H226 lung 57.2% | NCI-H322M lung 45.7% | HOP-62 NSCLC 55.6% | HOP-92 NSCLC 29.5% | A549/ATCC NSCLC 20.2% | 786-0 renal 30.7% | DU-145 prostate 36.7% | K-562 leukemia 16.2% | MALME-3M melanoma 22.1% | MDA-MB-231 breast 28.3% | SF-268 CNS 45.7% | SF-295 CNS 39% | SF-539 CNS 32.3%

C[C@H]1[C@H](C)CC[C@]2(C(=O)O)CC[C@]3(C)C(=CC[C@@H]4[C@@]5(C)C/C(=C/c6ccco6)C(=O)C(C)(C)[C@@H]5CC[C@]43C)[C@H]12
active: NCI-H23 lung -81.1% [100 µM] | NCI-H226 lung -52.3% [100 µM] | NCI-H322M lung -73.4% [100 µM] | HOP-62 NSCLC -75.7% [100 µM] | NCI-H460 lung -55.6% [100 µM] | HOP-92 NSCLC -87.7% [100 µM] | NCI-H522 lung -82.7% [100 µM] | A549/ATCC NSCLC -52.5% [100 µM] | 786-0 renal -40.3% [100 µM] | COLO 205 colon -60.9% [100 µM] | DU-145 prostate -73.1% [100 µM] | K-562 leukemia 7.11% [100 µM] | MALME-3M melanoma -86% [100 µM] | MDA-MB-231 breast -81.5% [100 µM] | RXF 393 renal -84% [100 µM] | SF-268 CNS -58.7% [100 µM] | SF-295 CNS -79.4% [100 µM] | SF-539 CNS -80.1% [100 µM] | UACC-257 melanoma -39.1% [100 µM] | M14 melanoma -43.6% [100 µM]

Reference: PubChem BioAssay (NCI)
